# From PubChem BioAssay (NCATS)
# Inconclusive results are not listed. A number with no mark means an inactive call. Active and inactive are the calls of the source. Calls follow the shape of the dose curve; as a rule, active = well fitted cell-killing curve with a large enough effect; inconclusive = small, poorly fitted or top-dose-only effect, or effect the other way; inactive = no such curve, though single readings can be large or run the other way.
# Assay: Quantitative High-Throughput drug screen in 47 multiple myeloma cell lines against the NCATS MIPE library collection: ARD_JJKsccE7 cell viability assay (AID 1918929;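 as to viability: 100% = DMSO-only wells and 0% = media-only wells without cells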)
# Details: ARD myeloma cell line viability, CellTiter-Glo, 48 h; series mostly up to 45.8 µM; viability: at the top concentration
# Outline: (§1)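 Primary qHTS used for cherry-picking: cells at 500/well, library compounds for 48 h (37C, 5% CO2), luminescent ATP assay.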
# Potency is read from the fitted curve at half-maximal effect.
SMILES,viability [%],Potency
O=C(O)CSCC(=O)NC1CCSC1=O (stereo not given),101,–
COc1ccc(-c2ccc3cc(C(=O)O)ccc3c2)cc1C12CC3CC(CC(C3)C1)C2,153,–
Cn1nnc2c(C(N)=O)ncn2c1=O,123,–
N[C@@H](C(=O)N[C@@H]1C(=O)N2C(C(=O)O)=C(Cl)CS[C@H]12)c1ccccc1,95.5,–
CCC(=O)O[C@]1(C(=O)SCF)[C@H](C)C[C@H]2[C@@H]3C[C@H](F)C4=CC(=O)C=C[C@]4(C)[C@@]3(F)[C@@H](O)C[C@@]21C,72.6,–
Nc1ccc(S(=O)(=O)Nc2ccccn2)cc1,114,–
Nc1[nH]c(=O)ncc1F,121,–
CN1CCN(c2c(F)cc3c(=O)c(C(=O)O)cn4c3c2OCN4C)CC1,140,–
CN(Cc1cc(Br)cc(Br)c1N)C1CCCCC1,105,–
Cc1cccc(N(C)C(=S)Oc2ccc3ccccc3c2)c1,–,20.9 µM (active)
OC(Cn1cncn1)(Cn1cncn1)c1ccc(F)cc1F,139,–
CC[C@H](C)C(=O)O[C@H]1C[C@@H](C)C=C2C=C[C@H](C)[C@H](CC[C@@H]3C[C@@H](O)CC(=O)O3)[C@H]21,111,–
COc1cc([C@@H]2c3cc4c(cc3[C@H](O)[C@H]3COC(=O)[C@H]23)OCO4)cc(OC)c1OC,13.8,–
Cc1noc(NS(=O)(=O)c2ccc(N)cc2)c1C,135,–
O=NN(CCCl)C(=O)NC1CCCCC1,113,–
COc1c(N2CCNC(C)C2)c(F)cc2c(=O)c(C(=O)O)cn(C3CC3)c12 (stereo not given),94.1,–
COc1cc(NS(=O)(=O)c2ccc(N)cc2)nc(OC)n1,110,–
CN(C)c1ccc(C(=C2C=CC(=[N+](C)C)C=C2)c2ccc(N(C)C)cc2)cc1,–,0.526 µM (active)
CCOCC(O)COc1ccc(NC(=O)CC[S+](C)C)cc1 (stereo not given),97.3,–
N=C(N)c1ccc(OCCCCCOc2ccc(C(=N)N)cc2)cc1,145,–

# Assay: Quantitative High-Throughput drug screen in 47 multiple myeloma cell lines against the NCATS MIPE library collection: Karpas620_DSMZ cell viability assay (AID 1918959); also: nearly all actives have a fitted effect of over 30% in size;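 as to viability (% of DMSO): 100% = DMSO-only wells and 0% = cell-free media-only wells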
# Details: Karpas620 myeloma viability, CellTiter-Glo ATP luminescence, 48 h; series mostly up to 45.8 µM; viability (% of DMSO): at the top concentration
# Outline: as §1
SMILES,Potency,viability (% of DMSO) [%]
COc1ccc(C(=O)CC(=O)c2ccc(C(C)(C)C)cc2)cc1,4.18 µM (active),–
CCN1CCCC1CNC(=O)c1cc(S(N)(=O)=O)ccc1OC (stereo not given),–,109
Oc1c(Cl)cc(Cl)c2cccnc12,3.72 µM (active),–
Cc1oc(=O)oc1CN1CCN(c2cc3c(cc2F)c(=O)c(C(=O)O)c2n3C(C)S2)CC1 (stereo not given),–,112
O=C(O)C1CCCN(CCC=C(c2ccccc2)c2ccccc2)C1 (stereo not given),–,123
COc1ccc2cc3[n+](cc2c1OC)CCc1cc2c(cc1-3)OCO2,14.8 µM (active),–
CN(C)CCc1c[nH]c2ccc(C[C@H]3COC(=O)N3)cc12,–,103
CO[C@@]12[C@H](COC(N)=O)C3=C(C(=O)C(C)=C(N)C3=O)N1C[C@@H]1N[C@@H]12,–,107
Nc1nc(N)c2nc(CNc3ccc(C(=O)NC(CCC(=O)O)C(=O)O)cc3)cnc2n1 (stereo not given),–,115
CC[C@H](NC(C)C)[C@H](O)c1ccc(O)c2[nH]c(=O)ccc12,–,105
O=C(O)CSCC(=O)NC1CCSC1=O (stereo not given),–,122
COc1ccc(-c2ccc3cc(C(=O)O)ccc3c2)cc1C12CC3CC(CC(C3)C1)C2,–,116
Cn1nnc2c(C(N)=O)ncn2c1=O,–,120
CCC(=O)O[C@]1(C(=O)SCF)[C@H](C)C[C@H]2[C@@H]3C[C@H](F)C4=CC(=O)C=C[C@]4(C)[C@@]3(F)[C@@H](O)C[C@@]21C,–,111
Nc1ccc(S(=O)(=O)Nc2ccccn2)cc1,–,110
Nc1[nH]c(=O)ncc1F,–,101
CN1CCN(c2c(F)cc3c(=O)c(C(=O)O)cn4c3c2OCN4C)CC1,–,118
CN(Cc1cc(Br)cc(Br)c1N)C1CCCCC1,–,125
Cc1cccc(N(C)C(=S)Oc2ccc3ccccc3c2)c1,–,91.1
OC(Cn1cncn1)(Cn1cncn1)c1ccc(F)cc1F,–,162
CC[C@H](C)C(=O)O[C@H]1C[C@@H](C)C=C2C=C[C@H](C)[C@H](CC[C@@H]3C[C@@H](O)CC(=O)O3)[C@H]21,–,94.4
COc1cc([C@@H]2c3cc4c(cc3[C@H](O)[C@H]3COC(=O)[C@H]23)OCO4)cc(OC)c1OC,–,59.3
Cc1noc(NS(=O)(=O)c2ccc(N)cc2)c1C,–,108
O=NN(CCCl)C(=O)NC1CCCCC1,–,116
COc1c(N2CCNC(C)C2)c(F)cc2c(=O)c(C(=O)O)cn(C3CC3)c12 (stereo not given),–,118
COc1cc(NS(=O)(=O)c2ccc(N)cc2)nc(OC)n1,–,108
CCOCC(O)COc1ccc(NC(=O)CC[S+](C)C)cc1 (stereo not given),–,108

# Assay: Quantitative High-Throughput drug screen in 47 multiple myeloma cell lines against the NCATS MIPE library collection: KMM1_JCRB cell viability assay (AID 1918960); also: nearly all actives have a fitted effect of over 30% in size;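 as to viability (% of DMSO): 100% = DMSO-treated cells and 0% = medium-only wells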
# Details: KMM1 myeloma viability, CellTiter-Glo ATP luminescence, 48 h; series mostly up to 45.8 µM; viability (% of DMSO): at the top concentration
# Outline: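 Here, 48 h treatment with MIPE 4.0 agents at 37 °C preceded an ATP luminescence read. Plating density was 500 cells per well.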
SMILES,Potency,viability (% of DMSO) [%]
COc1ccc(C(=O)CC(=O)c2ccc(C(C)(C)C)cc2)cc1,7.43 µM (active),–
CCN1CCCC1CNC(=O)c1cc(S(N)(=O)=O)ccc1OC (stereo not given),–,109
COc1cc2ncnc(Nc3cccc(Cl)c3)c2cc1OC,20.9 µM (active),–
Cc1oc(=O)oc1CN1CCN(c2cc3c(cc2F)c(=O)c(C(=O)O)c2n3C(C)S2)CC1 (stereo not given),–,117
CCc1c2c(nc3ccc(OC(=O)N4CCC(N5CCCCC5)CC4)cc13)-c1cc3c(c(=O)n1C2)COC(=O)[C@]3(O)CC,0.935 µM (active),–
O=C(O)C1CCCN(CCC=C(c2ccccc2)c2ccccc2)C1 (stereo not given),–,110
COc1ccc2cc3[n+](cc2c1OC)CCc1cc2c(cc1-3)OCO2,10.5 µM (active),–
COC(=O)Nc1nc2ccc(Sc3ccccc3)cc2[nH]1,1.18 µM (active),–
CO[C@@]12[C@H](COC(N)=O)C3=C(C(=O)C(C)=C(N)C3=O)N1C[C@@H]1N[C@@H]12,–,120
COc1ccc(-c2ccc3cc(C(=O)O)ccc3c2)cc1C12CC3CC(CC(C3)C1)C2,–,121
Cn1nnc2c(C(N)=O)ncn2c1=O,–,83
N[C@@H](C(=O)N[C@@H]1C(=O)N2C(C(=O)O)=C(Cl)CS[C@H]12)c1ccccc1,–,80.4
CCC(=O)O[C@]1(C(=O)SCF)[C@H](C)C[C@H]2[C@@H]3C[C@H](F)C4=CC(=O)C=C[C@]4(C)[C@@]3(F)[C@@H](O)C[C@@]21C,–,66.4
Nc1ccc(S(=O)(=O)Nc2ccccn2)cc1,–,100
Nc1[nH]c(=O)ncc1F,–,90.1
CN1CCN(c2c(F)cc3c(=O)c(C(=O)O)cn4c3c2OCN4C)CC1,–,108
OC(Cn1cncn1)(Cn1cncn1)c1ccc(F)cc1F,–,131
CC[C@H](C)C(=O)O[C@H]1C[C@@H](C)C=C2C=C[C@H](C)[C@H](CC[C@@H]3C[C@@H](O)CC(=O)O3)[C@H]21,–,89.1
COc1cc([C@@H]2c3cc4c(cc3[C@H](O)[C@H]3COC(=O)[C@H]23)OCO4)cc(OC)c1OC,0.001 µM (active),–
Cc1noc(NS(=O)(=O)c2ccc(N)cc2)c1C,–,97.8
COc1cc(NS(=O)(=O)c2ccc(N)cc2)nc(OC)n1,–,86.2
CCOCC(O)COc1ccc(NC(=O)CC[S+](C)C)cc1 (stereo not given),–,85.7
N=C(N)c1ccc(OCCCCCOc2ccc(C(=N)N)cc2)cc1,5.26 µM (active),–
